Assay results: PubChem BioAssay (NCATS)
Inconclusive results are not listed. A call without a number means that no potency is given here. Active and inactive are the calls of the source. Unless noted, the call rests on the fitted dose curve; in most records, active means well fitted curve in the direction sought with a large enough effect; inconclusive means small, poorly fitted or top-dose-only effect, or another doubt; inactive means no such curve, though single readings can be large; an effect the other way counts as inactive or inconclusive.

What was measured:
[1] = target: Endonuclease 4 (Escherichia coli (strain K12)) (UniProt P0A6C1); assay: Counterscreen for APE1 Inhibitors: qHTS Validation Assay for Inhibitors of Endonuclease IV (AID 1708)
Summary of the method: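 E. coli EndoIV at 2 nM final, preincubated 15 min at room temperature with compound, then 50 nM TAMRA/BHQ-2 THF abasic-site duplex added. Buffer: 50 mM Tris-HCl pH 7.5, 50 mM NaCl, 2 mM MgCl2, 1 mM DTT, 0.01% Tween-20. Kinetic fluorescence increase, third minus first read.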

[2] = qHTS for differential inhibitors of proliferation of Plasmodium falciparum line 7G8 (AID 1815);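 further: parasite growth measured after three days of incubation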; further: potency means the concentration at half of the fitted maximal effect
[3] = qHTS for differential inhibitors of proliferation of Plasmodium falciparum line Dd2 (AID 1882); conditions: Potency: Plasmodium falciparum Dd2 proliferation inhibition; further: nearly all actives have a fitted effect of over 65% in size; further: potency means the concentration at half of the fitted maximal effect
Summary of the method: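 Dd2-infected erythrocytes (0.3% parasitemia, 2.5% hematocrit final) incubated with compound 72 h at 37 C, 5% CO2; lysed with saponin/Triton buffer containing SYBR Green I, incubated overnight in the dark, then read by fluorescence (485/535 nm). Normalized to 0.29 uM artemisinin and DMSO.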

[4] = qHTS for differential inhibitors of proliferation of Plasmodium falciparum line HB3 (AID 1886); conditions: Potency: Plasmodium falciparum HB3 proliferation inhibition;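 further: parasites grown with compound for 72 h before SYBR Green readout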; further: potency means the concentration at half of the fitted maximal effect
[5] = target: Ferritin light chain (Equus caballus) (UniProt P02791); assay: qHTS Validation Assay for Identification of Novel General Anesthetics (AID 2323)
Chain of Ferritin light chain (Equus caballus) (P02791 2-175 limits assumed): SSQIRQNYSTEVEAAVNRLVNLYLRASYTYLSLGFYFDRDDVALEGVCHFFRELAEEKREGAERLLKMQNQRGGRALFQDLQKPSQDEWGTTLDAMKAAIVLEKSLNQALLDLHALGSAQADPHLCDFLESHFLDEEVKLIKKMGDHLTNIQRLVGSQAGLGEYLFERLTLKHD
Summary of the method: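 10 uM horse-spleen apoferritin + 1-AMA (50% saturated, PBS); cpd pin-transferred, 10 min RT. Ex 380/Em 535 nm endpoint. Activity normalized between free 1-AMA and 1-AMA/apoferritin; 4-parameter Hill fit of concentration-response.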

[6] = target: ATP-dependent DNA helicase Q1 (Homo sapiens) (UniProt P46063); assay: qHTS Validation Assay for Inhibitors of RecQ-Like Dna Helicase 1 (RECQ1) (AID 2353)
Chain of ATP-dependent DNA helicase Q1 (Homo sapiens) (P46063 whole entry, looked up): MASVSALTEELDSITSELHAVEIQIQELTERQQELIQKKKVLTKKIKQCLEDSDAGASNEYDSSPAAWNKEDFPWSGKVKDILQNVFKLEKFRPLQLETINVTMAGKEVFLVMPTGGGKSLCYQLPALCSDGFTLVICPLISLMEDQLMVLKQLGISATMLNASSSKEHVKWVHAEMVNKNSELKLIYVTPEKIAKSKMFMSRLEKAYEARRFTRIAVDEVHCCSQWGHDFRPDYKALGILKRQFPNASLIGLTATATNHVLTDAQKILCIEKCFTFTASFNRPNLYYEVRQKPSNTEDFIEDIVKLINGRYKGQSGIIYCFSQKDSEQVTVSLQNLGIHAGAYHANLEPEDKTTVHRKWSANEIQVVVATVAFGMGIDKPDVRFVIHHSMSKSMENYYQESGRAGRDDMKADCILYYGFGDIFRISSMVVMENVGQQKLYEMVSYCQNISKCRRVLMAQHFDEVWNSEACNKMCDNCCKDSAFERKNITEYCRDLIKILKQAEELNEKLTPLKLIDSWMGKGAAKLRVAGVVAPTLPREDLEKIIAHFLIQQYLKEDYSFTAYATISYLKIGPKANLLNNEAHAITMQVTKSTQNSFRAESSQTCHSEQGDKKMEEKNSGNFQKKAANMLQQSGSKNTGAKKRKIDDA
Summary of the method: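 50 nM RECQ1T1 preincubated 15 min with compound in Tris pH 8.0 buffer with MgCl2, DTT, Tween-20 and 2.5 ug/ml poly(dI-dC); started with 200 nM TAMRA/BHQ-2 forked duplex and 2 mM ATP. Unwinding read as fluorescence (525/598 nm), two reads 2 h apart.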

[7] = Cytometric Cell-Based qHTS for Inhibitors of the mTORC1 Signaling Pathway in MEF (Tsc2-/-, p53-/-) Cells (AID 2660);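 further: percent of cells above a phospho-rpS6 to PI ratio cutoff in each well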
Summary of the method: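 Cells are plated, treated with compound for 24 hrs at 37 degree Celsius, then fixed, blocked and immunostained for phospho-rpS6 Ser235/236. Propidium iodide counterstain follows. Per-well % positive cells is derived from the PI-normalized phospho-S6 signal.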

[8] = High Content Imaging Cell-Based qHTS for Inhibitors of the mTORC1 Signaling Pathway in MEF (Tsc2-/-, p53-/-) Cells (AID 2666); conditions: at 38.3 µM (top of the series);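 further: percent of cells scored positive for phospho-rpS6 Ser235/236 immunostaining by imaging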
Summary of the method: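 Phospho-rpS6 (Ser235/236) immunofluorescence, normalized and scored as % positive cells using rapamycin and DMSO controls, was read in empty-vector Tsc2-/-, p53-/- MEFs after 24 h compound exposure at 37 C; propidium iodide counted cells.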

[9] = High Content Imaging Cell-Based qHTS for Inhibitors of the mTORC1 Signaling Pathway in MEF Cells (AID 2667);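 further: Tsc2-/- p53-/- MEFs stably re-expressing wild-type Tsc2 exposed 24 h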
Summary of the method: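 WT MEFs (Tsc2-/-, p53-/- re-expressing Tsc2), in DMEM + 10% FBS, were treated with compound for 24 h at 37 C. Cells were then fixed and stained for phospho-rpS6 Ser235/236 with propidium iodide as cell count. Values are % positive cells, with thresholds set against rapamycin-treated cells.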

[10] = Cytometry Cell-Based qHTS for Inhibitors of the mTORC1 Signaling Pathway in MEF cells (AID 2668);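 further: Tsc2-/- p53-/- mouse embryonic fibroblasts stably re-expressing wild-type Tsc2; percent cells positive for phospho-rpS6 Ser235/236 relative to propidium iodide stain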
Summary of the method: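 Read-out: phospho-rpS6 Ser235/236 immunofluorescence normalized to propidium iodide intensity, scored as % active cells against a rapamycin (7.5 nM) threshold. Cells: Tsc2-/-, p53-/- MEFs stably expressing WT Tsc2, compound-treated 24 hrs at 37 degree Celsius.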

[11] = Validation screen for small molecules that induce DNA re-replication in MCF 10A normal breast cells (AID 463097); further: nearly all actives have a fitted effect of over 60% in size
Summary of the method: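 250 MCF 10A cells/well; compound pin-transferred; 48 hr, 37 C, 5% CO2; Hoechst 40 min; imaged 405/500-530 nm. Hits = more high-intensity nuclei.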

[12] = target: Ubiquitin carboxyl-terminal hydrolase 2 (Homo sapiens) (UniProt O75604); assay: qHTS Validation Assay for Inhibitors of Ubiquitin-specific Protease USP2a Using CHOP2 as the Reporter (AID 463106)
Chain of Ubiquitin carboxyl-terminal hydrolase 2 (Homo sapiens) (O75604 whole entry, looked up): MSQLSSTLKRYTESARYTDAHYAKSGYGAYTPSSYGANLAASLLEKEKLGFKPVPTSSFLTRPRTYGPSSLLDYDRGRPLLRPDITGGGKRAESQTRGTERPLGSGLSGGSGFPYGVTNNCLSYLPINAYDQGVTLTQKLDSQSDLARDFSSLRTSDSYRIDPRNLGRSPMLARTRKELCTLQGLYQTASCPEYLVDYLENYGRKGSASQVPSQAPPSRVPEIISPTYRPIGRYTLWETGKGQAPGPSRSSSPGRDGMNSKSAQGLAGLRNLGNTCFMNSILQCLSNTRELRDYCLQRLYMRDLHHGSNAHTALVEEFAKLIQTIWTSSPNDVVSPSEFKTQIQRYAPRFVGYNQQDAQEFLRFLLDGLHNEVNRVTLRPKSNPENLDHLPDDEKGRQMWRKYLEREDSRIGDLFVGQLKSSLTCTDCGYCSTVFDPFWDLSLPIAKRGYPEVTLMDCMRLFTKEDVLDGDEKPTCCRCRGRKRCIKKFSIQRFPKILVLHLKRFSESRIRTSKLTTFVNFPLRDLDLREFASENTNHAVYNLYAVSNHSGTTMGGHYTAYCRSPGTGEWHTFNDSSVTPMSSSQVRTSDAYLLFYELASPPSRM
Summary of the method: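 USP2 core (10 nM final) was preincubated with compound 30 min at RT in pH 8.0 Tris/CaCl2/beta-ME/CHAPS buffer. Ub-CHOP2 and reporter substrate (25 nM final each) were then added, with fluorescence (Ex 485/Em 531) read after 60 min. Data were normalized to NEM full inhibition and fitted to concentration-response curves.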

[13] = target: DNA polymerase III PolC-type (Bacillus subtilis (strain 168)) (UniProt P13267); assay: qHTS Validation Assay for the Inhibitors of DNA Replication in Gram-Positive Bacteria (AID 485295);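 further: reconstituted holoenzyme with PolC plus beta clamp SSB and primase; PicoGreen fluorescence of double-stranded DNA made on primed circular M13 template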
Chain of DNA polymerase III PolC-type (Bacillus subtilis (strain 168)) (P13267 whole entry, looked up): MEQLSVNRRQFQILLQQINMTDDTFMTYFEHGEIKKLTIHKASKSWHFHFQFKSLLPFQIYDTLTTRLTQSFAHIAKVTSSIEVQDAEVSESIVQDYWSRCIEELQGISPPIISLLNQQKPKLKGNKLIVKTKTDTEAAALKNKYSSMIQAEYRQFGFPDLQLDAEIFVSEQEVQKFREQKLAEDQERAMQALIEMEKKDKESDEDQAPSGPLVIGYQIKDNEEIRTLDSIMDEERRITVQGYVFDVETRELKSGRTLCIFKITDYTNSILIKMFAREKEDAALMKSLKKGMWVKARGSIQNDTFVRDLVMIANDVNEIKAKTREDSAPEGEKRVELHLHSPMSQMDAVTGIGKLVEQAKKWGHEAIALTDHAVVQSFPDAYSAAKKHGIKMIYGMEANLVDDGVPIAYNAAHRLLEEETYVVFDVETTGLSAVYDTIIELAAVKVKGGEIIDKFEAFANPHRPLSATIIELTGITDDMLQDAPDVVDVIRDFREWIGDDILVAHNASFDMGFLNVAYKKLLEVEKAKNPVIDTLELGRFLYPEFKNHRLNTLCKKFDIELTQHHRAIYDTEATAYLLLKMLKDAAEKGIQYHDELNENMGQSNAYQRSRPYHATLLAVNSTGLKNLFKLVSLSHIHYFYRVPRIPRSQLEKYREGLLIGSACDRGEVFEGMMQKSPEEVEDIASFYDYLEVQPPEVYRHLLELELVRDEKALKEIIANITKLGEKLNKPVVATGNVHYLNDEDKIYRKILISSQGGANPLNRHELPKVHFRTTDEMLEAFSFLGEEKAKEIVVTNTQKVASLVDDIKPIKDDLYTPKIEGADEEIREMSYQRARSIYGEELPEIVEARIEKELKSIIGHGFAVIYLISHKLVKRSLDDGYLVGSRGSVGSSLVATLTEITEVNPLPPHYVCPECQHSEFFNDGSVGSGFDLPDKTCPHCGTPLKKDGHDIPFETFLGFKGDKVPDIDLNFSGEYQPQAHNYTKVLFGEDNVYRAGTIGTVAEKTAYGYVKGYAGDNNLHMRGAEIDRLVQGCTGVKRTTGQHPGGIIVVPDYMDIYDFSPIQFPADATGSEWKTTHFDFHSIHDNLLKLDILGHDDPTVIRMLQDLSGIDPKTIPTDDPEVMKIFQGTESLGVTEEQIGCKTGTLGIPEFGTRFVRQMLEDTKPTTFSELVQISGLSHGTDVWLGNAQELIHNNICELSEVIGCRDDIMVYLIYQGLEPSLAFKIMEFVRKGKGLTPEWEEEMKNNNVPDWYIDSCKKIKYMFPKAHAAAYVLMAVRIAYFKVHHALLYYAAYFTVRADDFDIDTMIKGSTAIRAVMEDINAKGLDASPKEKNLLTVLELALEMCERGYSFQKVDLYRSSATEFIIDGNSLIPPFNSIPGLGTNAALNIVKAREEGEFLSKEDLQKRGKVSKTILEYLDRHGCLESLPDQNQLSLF
Summary of the method: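 PicoGreen fluorescence (ex 480–485/em 535–540 nm) reports dsDNA synthesized on ssM13Gori template with dNTPs/NTPs. Enzyme: holoenzyme rebuilt from purified PolC, beta subunit, SSB and primase. Compound preincubated before substrate addition; RT throughout.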

[14] = target: Tumor susceptibility gene 101 protein (Homo sapiens) (UniProt Q99816); assay: qHTS Validation Assay for Iinhibitors of HIV-1 Budding by Blocking the Interaction of PTAP/TSG101 (AID 485342; calls by dose curve)
Chain of Tumor susceptibility gene 101 protein (Homo sapiens) (Q99816 whole entry, looked up, the tested form may be a part): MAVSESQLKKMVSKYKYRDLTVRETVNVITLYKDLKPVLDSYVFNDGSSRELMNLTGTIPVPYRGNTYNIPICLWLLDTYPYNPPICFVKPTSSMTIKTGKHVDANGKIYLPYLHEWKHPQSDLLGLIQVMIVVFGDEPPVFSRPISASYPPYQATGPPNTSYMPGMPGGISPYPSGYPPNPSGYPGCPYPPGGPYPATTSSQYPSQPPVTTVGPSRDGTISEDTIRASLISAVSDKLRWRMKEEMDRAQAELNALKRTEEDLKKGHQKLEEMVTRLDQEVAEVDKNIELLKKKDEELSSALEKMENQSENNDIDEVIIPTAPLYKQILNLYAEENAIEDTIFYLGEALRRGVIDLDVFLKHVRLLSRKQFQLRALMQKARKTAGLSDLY
Summary of the method: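 FP read-out: FITC-PTAP peptide, 50 nM final, binding Tsg101 binding domain, 10 uM final; 20 min r.t.; 10 mM HEPES pH 7.5, 0.15 M NaCl, 0.01% Tween 20, 3 mM EDTA, 0.1 mM TCEP.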

[15] = qHTS Assay for Identification of Small Molecule Inducers of Hypoxia Response (AID 2120; active means well fitted curve in the direction sought with a large enough effect in the signal ratio, with a control signal flat, not every such curve was filed as active; the % refers to the signal ratio)
Summary of the method: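 HRE-bla ME-180 cells in Opti-MEM with 0.5% dialyzed FBS, pre-plated 4-5 h, then compound titration for 17 h at 37 degrees Celsius. CCF4 loaded 2.5 h at room temperature; 460/530 nm ratio gave %Activity and AC50 for induction.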

[16] = qHTS for differential inhibitors of proliferation of Plasmodium falciparum line GB4 (AID 1816); conditions: Potency: Plasmodium falciparum GB4 proliferation inhibition;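 further: parasite growth measured after 72 h incubation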; further: potency means the concentration at half of the fitted maximal effect
[17] = qHTS for differential inhibitors of proliferation of Plasmodium falciparum line 3D7 (AID 1876); further: potency means the concentration at half of the fitted maximal effect
[18] = qHTS for differential inhibitors of proliferation of Plasmodium falciparum line D10 (AID 1877);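 further: parasites grown with compound for 72 h before DNA staining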; further: potency means the concentration at half of the fitted maximal effect
[19] = qHTS for differential inhibitors of proliferation of Plasmodium falciparum line W2 (AID 1883); conditions: Potency: Plasmodium falciparum W2 proliferation inhibition;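 further: parasites grown with compound for 72 h before lysis and staining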; further: potency means the concentration at half of the fitted maximal effect
[20] = target: RecQ-like DNA helicase BLM (Homo sapiens) (UniProt P54132); assay: qHTS Validation Assay for Inhibitors of Bloom's syndrome helicase (BLM) (AID 2364)
Chain of RecQ-like DNA helicase BLM (Homo sapiens) (P54132 whole entry, looked up): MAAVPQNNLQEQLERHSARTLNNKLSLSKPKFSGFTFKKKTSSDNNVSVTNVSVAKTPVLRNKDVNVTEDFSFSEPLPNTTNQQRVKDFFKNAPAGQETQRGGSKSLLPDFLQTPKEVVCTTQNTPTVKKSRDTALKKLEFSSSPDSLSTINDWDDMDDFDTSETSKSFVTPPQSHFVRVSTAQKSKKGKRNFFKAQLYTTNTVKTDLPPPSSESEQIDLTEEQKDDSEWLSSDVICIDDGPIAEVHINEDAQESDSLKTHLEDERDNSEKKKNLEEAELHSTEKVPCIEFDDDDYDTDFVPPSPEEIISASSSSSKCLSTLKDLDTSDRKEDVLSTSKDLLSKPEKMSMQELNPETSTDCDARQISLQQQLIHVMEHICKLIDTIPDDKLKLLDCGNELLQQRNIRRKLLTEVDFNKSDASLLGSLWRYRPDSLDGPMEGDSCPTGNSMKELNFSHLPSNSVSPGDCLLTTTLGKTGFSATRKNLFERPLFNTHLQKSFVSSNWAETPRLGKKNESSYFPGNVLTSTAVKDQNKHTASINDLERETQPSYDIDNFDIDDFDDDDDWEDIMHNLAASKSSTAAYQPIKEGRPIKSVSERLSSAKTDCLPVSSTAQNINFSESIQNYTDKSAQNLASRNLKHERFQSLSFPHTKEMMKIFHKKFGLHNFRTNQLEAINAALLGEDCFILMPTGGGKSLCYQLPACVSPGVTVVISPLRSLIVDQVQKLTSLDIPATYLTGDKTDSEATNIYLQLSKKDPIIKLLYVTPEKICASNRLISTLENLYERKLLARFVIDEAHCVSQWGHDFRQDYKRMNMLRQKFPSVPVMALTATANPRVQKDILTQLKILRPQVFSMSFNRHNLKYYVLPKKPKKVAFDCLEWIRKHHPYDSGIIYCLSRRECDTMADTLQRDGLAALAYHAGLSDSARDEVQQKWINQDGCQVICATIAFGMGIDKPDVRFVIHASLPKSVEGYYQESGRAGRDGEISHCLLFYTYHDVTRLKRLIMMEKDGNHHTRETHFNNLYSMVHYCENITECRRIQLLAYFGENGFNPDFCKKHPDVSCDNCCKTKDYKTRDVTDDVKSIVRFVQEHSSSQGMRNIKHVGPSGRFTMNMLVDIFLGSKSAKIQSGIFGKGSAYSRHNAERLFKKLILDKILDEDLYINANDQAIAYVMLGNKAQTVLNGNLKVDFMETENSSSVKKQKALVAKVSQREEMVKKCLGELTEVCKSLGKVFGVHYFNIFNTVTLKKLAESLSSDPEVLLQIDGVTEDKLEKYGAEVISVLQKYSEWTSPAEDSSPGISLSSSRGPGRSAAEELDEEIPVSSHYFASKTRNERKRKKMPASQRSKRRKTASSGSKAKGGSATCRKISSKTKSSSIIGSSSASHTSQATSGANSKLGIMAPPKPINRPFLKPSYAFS
Summary of the method: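 50 nM BLM preincubated 15 min at room temperature with compound in pH 8.0 Tris buffer containing 2.5 ug/ml poly(dI-dC); started with 200 nM TAMRA/BHQ-2 forked duplex and 2 mM ATP (final). Unwinding read as TAMRA fluorescence increase, two reads 2 h apart.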

Row | Compound | outcome [1] | Potency [2] | Potency [3] | Potency [4] | outcome [5] | outcome [6] | outcome [7] | outcome [8] | Potency [9] | Potency [10] | outcome [11] | outcome [12] | Potency [13] | outcome [14] | outcome [15] | Potency [16] | Potency [17] | Potency [18] | Potency [19] | outcome [20]
1 | C[C@]12CC[C@@H]3c4ccc(O)cc4CC[C@H]3[C@@H]1CC[C@@H]2O | inactive | inactive | inactive | inactive | inactive | inactive | inactive | inactive | inactive | inactive | inactive | inactive | inactive | inactive |  |  |  |  |  | 
2 | O=c1ccc2ccccc2o1 |  |  |  |  |  |  |  |  |  |  |  |  |  |  | inactive |  |  |  |  | 
3 | CCCCCCc1ccc(O)cc1O |  |  |  |  |  |  |  |  |  |  |  |  |  |  | inactive |  |  |  |  | 
4 | CN1C2CCC1CC(OC(=O)c1c[nH]c3ccccc13)C2 (stereo unspecified) | inactive | 7.08 µM (active) |  |  | inactive | inactive | inactive | inactive |  |  | inactive | inactive | inactive | inactive |  | 11.2 µM (active) | 10 µM (active) | 11.2 µM (active) | 8.91 µM (active) | inactive
5 | CCC(NC(C)C)C(O)c1ccc(O)c(O)c1 (stereo unspecified) | inactive | 11.2 µM (active) | 7.08 µM (active) | 8.91 µM (active) | inactive | inactive | inactive | inactive | inactive | inactive | inactive | inactive | inactive | inactive |  | 12.6 µM (active) | 12.6 µM (active) | 12.6 µM (active) | 8.91 µM (active) | 
6 | CNCCC=C1c2ccccc2CCc2ccccc21 | inactive | 7.08 µM (active) | 2.82 µM (active) | 11.2 µM (active) |  | inactive |  |  |  |  | inactive | inactive | inactive | inactive |  | 5.62 µM (active) | 11.2 µM (active) |  | 2.24 µM (active) | inactive
7 | N[C@H](CO)C(=O)O | inactive | inactive | inactive |  | inactive | inactive | inactive | inactive | inactive | inactive | inactive | inactive | inactive | inactive |  | inactive | inactive | inactive | inactive | 
8 | CC(C)C[C@H]1C(=O)N2CCC[C@H]2[C@]2(O)O[C@](NC(=O)[C@@H]3C=C4c5cccc6[nH]c(Br)c(c56)C[C@H]4N(C)C3)(C(C)C)C(=O)N12 |  |  |  |  |  |  | inactive | inactive | inactive |  |  | inactive | inactive | inactive |  |  |  |  |  | 
9 | COc1cc2c(cc1O)CC[C@@H]1[C@@H]2CC[C@]2(C)[C@@H](O)CC[C@@H]12 |  |  |  |  |  |  | inactive | inactive | inactive |  |  | inactive | inactive | inactive |  |  |  |  |  | 
